Source: the supplement of paper PMC13380429

System: Vero E6 infected with SARS-CoV-2
Experiment: inhibition of SARS-CoV-2 cytopathic effect; higher = more antiviral protection, active = above 15
Conditions: 48 h

Measured: inhibition of SARS-CoV-2 cytopathic effect

CC(C)c1cc(C(=O)N2Cc3ccc(CN4CCN(C)CC4)cc3C2)c(O)cc1O
inactive: 1 nM -1.87% | 8.33 nM -3.96% | 100 nM -5.27% | 833.33 nM -1.1% | 10000 nM 0.31%

CN(Cc1cc(Br)cc(Br)c1N)C1CCCCC1 [bromhexine]
inactive: 1 nM 0.85% | 8.33 nM 0.02% | 100 nM 2.7% | 833.33 nM 3.11% | 10000 nM 11.6%

CN(C)CC/C=C1\c2ccccc2CSc2ccccc21 [dosulepin]
inactive: 1 nM -1.78% | 8.33 nM 1.37% | 100 nM 5.41% | 833.33 nM -0.17% | 10000 nM -8.17%

O=C(O)c1ccccc1NCCc1ccccc1 [tromaril]
inactive: 1 nM -2.04% | 8.33 nM 0.78% | 100 nM 1.18% | 833.33 nM 1.39% | 10000 nM 1.35%

COc1cc(COc2cc(N)c(Cl)cc2C(=O)CCC2CCN(CCNS(C)(=O)=O)CC2)cc(OC)c1
inactive: 1 nM 0.91% | 8.33 nM 2.62% | 100 nM -0.09% | 833.33 nM 2.63%
active: 10000 nM 28.3%

NC[C@@H]1CC[C@@H](N)[C@@H](O[C@H]2[C@H](O)[C@@H](O[C@H]3O[C@H](CO)[C@@H](O)[C@H](N)[C@H]3O)[C@H](N)C[C@@H]2N)O1 [dibekacin]
inactive: 1 nM 5.18% | 8.33 nM -1.26% | 100 nM 1.67% | 833.33 nM 2% | 10000 nM 1.51%

Cc1cn(C[C@H](N)C(=O)O)c(=O)n(Cc2ccsc2C(=O)O)c1=O
inactive: 1 nM 1.18% | 8.33 nM 1.91% | 100 nM -1.21% | 833.33 nM 0.03% | 10000 nM 2.18%

Cc1sc(C)c2c1CCC=C2c1c[nH]cn1
inactive: 1 nM -1.05% | 8.33 nM -1.35% | 100 nM -1.5% | 833.33 nM -2.81% | 10000 nM -2.28%

N[C@H](Cc1ccccc1)C(=O)O [D-phenylalanine]
inactive: 1 nM 2.99% | 8.33 nM -0.14% | 100 nM 2.52% | 833.33 nM 0.27% | 10000 nM 0.05%

OC[C@H]1O[C@@H](n2cnc3c(N[C@H]4CCC[C@@H]4O)ncnc32)[C@H](O)[C@@H]1O
inactive: 1 nM 4.79% | 8.33 nM 4.09% | 100 nM 3.63% | 833.33 nM -0.63% | 10000 nM 0.91%

Clc1ccc(N2CCN(Cc3c[nH]c4ncccc34)CC2)cc1
inactive: 1 nM -0.1% | 8.33 nM -0.31% | 100 nM -2.94% | 833.33 nM 1.1% | 10000 nM -3.38%

CCOc1ccc(Cc2nccc3cc(OCC)c(OCC)cc23)cc1OCC [ethaverine]
inactive: 1 nM -8.51% | 8.33 nM -11.9% | 100 nM -9.06% | 833.33 nM -7.91% | 10000 nM -8.28%

CC1C(=O)OC2C(O)C34C5CC(C(C)(C)C)C36C(OC(=O)C6O)OC4(C(=O)O5)C12O (stereo not given) [ginkgolide-B]
inactive: 1 nM 1.36% | 8.33 nM 0.56% | 100 nM -1.98% | 833.33 nM 2.69% | 10000 nM 0.1%

CCOc1ccc2nc(SCCN3CCOCC3)[nH]c2c1 [afobazole]
inactive: 1 nM 0.28% | 8.33 nM 0.47% | 100 nM -1.23% | 833.33 nM -0.04% | 10000 nM 1.56%

COC(=O)[C@H](CC(C)C)NC(=O)[C@@H](N)CC(C)C [leucylleucine-methyl-ester]
inactive: 1 nM -2.04% | 8.33 nM 0.78% | 100 nM -1.7% | 833.33 nM -0.61% | 10000 nM -0.55%

O=C(O[C@@H]1Cc2c(O)cc(O)cc2O[C@@H]1c1ccc(O)c(O)c1)c1cc(O)c(O)c(O)c1 [epicatechin-gallate-(-)]
inactive: 1 nM -1.08% | 8.33 nM 3.11% | 100 nM 5.77% | 833.33 nM 3.37% | 10000 nM -0.51%

CC1=CC(=O)c2ccccc2C1=O [menadione]
inactive: 1 nM 1% | 8.33 nM 1.27% | 100 nM -0.28% | 833.33 nM -0.16% | 10000 nM -2.15%

C=C1/C(=C\C=C2/CCC[C@]3(C)[C@@H]([C@H](C)CCCC(O)(C(F)(F)F)C(F)(F)F)CC[C@@H]23)C[C@@H](O)C[C@@H]1O [falecalcitriol]
inactive: 1 nM -0.53% | 8.33 nM 0.41% | 100 nM -1.28% | 833.33 nM 0.88% | 10000 nM -2.37%

Nc1ccn(C[C@@H](CO)OCP(=O)(O)O)c(=O)n1 [cidofovir]
inactive: 1 nM -0.38% | 8.33 nM 0.11% | 100 nM -1.45% | 833.33 nM -1.91% | 10000 nM -2.8%

NC(=O)c1nc(F)cnc1O [Favipiravir]
inactive: 1 nM -0.26% | 8.33 nM 1.4% | 100 nM -0.55% | 833.33 nM 1.38% | 10000 nM -0.22%

CC(C)(C)C(=O)OCOP(=O)(COCCn1cnc2c(N)ncnc21)OCOC(=O)C(C)(C)C [adefovir-dipivoxil]
inactive: 1 nM 2.79% | 8.33 nM 1.23% | 100 nM -0.37% | 833.33 nM -2.27% | 10000 nM -3.69%

CNCCC=C1c2ccccc2CCc2ccccc21 [nortriptyline]
inactive: 1 nM 1.29% | 8.33 nM -0.85% | 100 nM 0.56% | 833.33 nM 1.26% | 10000 nM -4.8%

CSc1ccc(C(=O)N[C@@H]2CCCC[C@@H]2NC(=O)CNC(=O)c2cc(C(F)(F)F)ccc2NC(=O)NC(C)C)cc1
inactive: 1 nM 4.3% | 8.33 nM -0.79% | 100 nM 0.52% | 833.33 nM 0.24% | 10000 nM 0.79%

CCNC(=O)/C=C/c1cccc(Br)c1 [cinromide]
inactive: 1 nM 0.47% | 8.33 nM 1.25% | 100 nM 0.09% | 833.33 nM 2.1% | 10000 nM 1.33%

Nc1cc2c3ccccc3ccc2c2ccccc12 [6-aminochrysene]
inactive: 1 nM 1.36% | 8.33 nM 2.29% | 100 nM 2.99% | 833.33 nM -3.94% | 10000 nM 1.34%

CC(C)(C)C(=O)OCC(=O)[C@H]1CC[C@H]2[C@@H]3CCC4=CC(=O)CC[C@]4(C)[C@H]3CC[C@]12C [desoxycorticosterone-pivalate]
inactive: 1 nM -1.6% | 8.33 nM 0.71% | 100 nM -0.4% | 833.33 nM -0.12% | 10000 nM 0.98%

O=C(OOC(=O)c1ccccc1)c1ccccc1 [benzoyl-peroxide]
inactive: 1 nM 2.98% | 8.33 nM 2.38% | 100 nM -1.92% | 833.33 nM -1.86% | 10000 nM -0.05%

O=C1c2cccc3c2[C@H](CCC3)CN1[C@@H]1CN2CCC1CC2 [palonosetron]
inactive: 1 nM -2.25% | 8.33 nM -0.74% | 100 nM -0.65% | 833.33 nM -0.13% | 10000 nM -0.75%

Cc1ncc(OC[C@@]2(c3cccc(F)c3)C[C@H]2C(=O)Nc2ccc(F)cn2)c(C)n1 [lemborexant]
inactive: 1 nM -1.6% | 8.33 nM -1.02% | 100 nM -1.75% | 833.33 nM -4.61% | 10000 nM -1.06%

O=C(c1cccc(Br)c1)N1CCC(N2CCCC2)CC1
inactive: 1 nM -0.38% | 8.33 nM 1.79% | 100 nM -0.46% | 833.33 nM 2.16% | 10000 nM -0.32%

Cc1ccccc1C(OCCN(C)C)c1ccccc1 (stereo not given) [orphenadrine]
inactive: 1 nM 0.59% | 8.33 nM 0.5% | 100 nM -0.66% | 833.33 nM 1.65% | 10000 nM -0.73%

CN(C)CCC=C1c2ccccc2C=Cc2ccccc21 [cyclobenzaprine]
inactive: 1 nM 0.3% | 8.33 nM 6.56% | 100 nM 3.92% | 833.33 nM -1.83% | 10000 nM -6.67%

NCCCCN [putrescine]
inactive: 1 nM 2.4% | 8.33 nM 3.44% | 100 nM -0.12% | 833.33 nM 4.47% | 10000 nM 0.82%

O=C(NO)C1(CS(=O)(=O)c2ccc(Oc3ccc(Cl)cc3)cc2)CCOCC1
inactive: 1 nM -0.75% | 8.33 nM -2.34% | 100 nM 0.31% | 833.33 nM -0.91% | 10000 nM -11.7%

N[C@H](C(=O)O)c1ccc(O)c(C(=O)O)c1 [3-carboxy-4-hydroxyphenylglycine-(S)]
inactive: 1 nM -1.22% | 8.33 nM 0.105% | 100 nM -0.545% | 833.33 nM -1.18% | 10000 nM 0.39%

COCc1c(-c2ccc(NC(=O)Nc3cc(C(F)(F)F)ccc3F)c(F)c2)c2c(N)ncnn2c1CN1CCOCC1
inactive: 1 nM -1.56% | 8.33 nM -1.94% | 100 nM -2.74% | 833.33 nM -0.39% | 10000 nM -0.16%

O=c1[nH]c(CCl)nc2sc3c(c12)CCCC3
inactive: 1 nM -1.17% | 8.33 nM -1.84% | 100 nM -1.12% | 833.33 nM 0.17% | 10000 nM 12.3%

CCOC(=O)[C@H](Cc1ccccc1)NC(=O)c1cc(Cl)c(OCCN2CCN(C)CC2)c(Cl)c1O
inactive: 1 nM -1.93% | 8.33 nM 1.91% | 100 nM 0.81% | 833.33 nM -1.07% | 10000 nM 2.79%

CCCCCCNC(=O)n1cc(F)c(=O)[nH]c1=O [carmofur]
inactive: 1 nM 2.01% | 8.33 nM 4.18% | 100 nM 2.63% | 833.33 nM 2.67% | 10000 nM 4.01%

C[C@]12CCC(=O)C=C1CC[C@@H]1[C@@H]2CC[C@@]2(C)[C@H]1CC[C@]2(O)C(=O)CO [cortodoxone]
inactive: 1 nM -0.53% | 8.33 nM -0.71% | 100 nM 1.21% | 833.33 nM 0.07% | 10000 nM -1.41%
